Screens from PubChem.
Rows were chosen to be rich in hits. Some 15% of all compounds tested hit in one or more screens of this group.
ALOX12 inh: inhibitors of human 12S-lipoxygenase ALOX12. Potency, µM (series often up to 108 µM), for inactives: top-dose activity change, negative = inhibition, most hits filed as inhibitors. hit rate 1.1% among 580,000. P18054. purified 12hLO, xylenol orange hydroperoxide absorbance
Target sequence (P18054 whole entry, looked up): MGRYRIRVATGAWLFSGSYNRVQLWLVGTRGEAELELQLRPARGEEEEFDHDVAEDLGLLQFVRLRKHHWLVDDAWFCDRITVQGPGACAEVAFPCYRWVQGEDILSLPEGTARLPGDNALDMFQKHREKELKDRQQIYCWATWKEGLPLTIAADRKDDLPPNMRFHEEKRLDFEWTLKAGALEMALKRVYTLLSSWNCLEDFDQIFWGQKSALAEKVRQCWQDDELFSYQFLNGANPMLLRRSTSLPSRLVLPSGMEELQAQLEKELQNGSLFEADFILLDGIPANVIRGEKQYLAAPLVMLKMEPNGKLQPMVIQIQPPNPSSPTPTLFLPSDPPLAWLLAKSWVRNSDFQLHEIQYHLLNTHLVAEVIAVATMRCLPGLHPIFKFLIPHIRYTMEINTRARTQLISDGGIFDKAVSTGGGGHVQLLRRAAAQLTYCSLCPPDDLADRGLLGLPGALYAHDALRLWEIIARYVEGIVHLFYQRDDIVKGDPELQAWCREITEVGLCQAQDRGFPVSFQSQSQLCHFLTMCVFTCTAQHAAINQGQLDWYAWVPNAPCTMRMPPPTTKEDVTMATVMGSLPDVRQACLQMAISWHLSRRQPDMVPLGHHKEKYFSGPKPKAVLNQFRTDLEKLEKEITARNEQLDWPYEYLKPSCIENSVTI
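Purified human 12hLO (150 nM final) in 25 mM Hepes, 0.01% Triton X-100, pH 7.0 was preincubated 15 min at room temperature with compound. Then 40 uM arachidonic acid was added, 30 min. Hydroperoxide was read by Fe-XO absorbance ratio 573/405 nm.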
ELG1 DNA repair: inhibitors of ELG1-dependent DNA repair in HEK293T cells | AID 504467 | hit rate 2.3% among 330,000 | HEK293T ELG1-luciferase reporter, luminescence, 16 h; DNA damage induced by 5-fluorouridine | Potency, µM (titrated, usually from 46.1 µM), for the others: top-dose activity change, negative = inhibition, most hits filed as inhibitors; note: nearly all actives have a fitted effect of over 55% in size
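DMSO vehicle served as the neutral condition. Each well held 2,000 cells given 5-fluorouridine plus compound; after 16 hr at 37 °C/5% CO2, ONE-Glo was added and luciferase measured 30 min later.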
DT40 TDP1 no CPT: qHTS for Inhibitors of human tyrosyl-DNA phosphodiesterase 1 (TDP1): qHTS in cells in absence of CPT. DT40 Tdp1-/- hTDP1 cells, no CPT, ATP luminescence, 48 h. AID 686978, 2013. hit rate 15% among 420,000. Potency, µM (doses to about 46.2 µM), inactives show at the highest dose activity change, negative = growth inhibition, hits mostly inhibitors; note: nearly all actives have a fitted effect of over 55% in size
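Stably hTDP1-transfected Tdp1-null chicken DT40 cells were treated with library compounds minus camptothecin and grown for at least 48 hr at 37 °C, after which cellular ATP was quantified by luminescence.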
RORg inh: blocks mouse ROR gamma transcriptional activity; Potency, µM (top dose mostly 53.6 µM), inactives show at the highest dose activity change, negative = inhibition, hits mostly inhibitors; hit rate 5.4% among 310,000; P51450; Drosophila S2 Gal4-RORgamma UAS-luciferase reporter, 20 h; note: nearly all actives have a fitted effect of over 60% in size
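Stably transfected Drosophila Schneider cells are the test system, with ROR gamma fused to Gal4 and luciferase under UAS control; luminescence is read after 20 hr of 700 uM copper sulfate induction at ambient temperature.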
Gal4-VP16 FLuc: inhibits Gal4-VP16 luciferase reporter, ROR gamma counter-screen | Drosophila S2 Gal4-VP16 UAS-luciferase, luminescence, 20 h | Potency, µM (titrated, usually from 53.6 µM), for the others: at the top dose activity, negative = inhibition, most hits filed as inhibitors | hit rate 3.5% among 310,000;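 note: Gal4-VP16 expression switched on by copper sulfate through the metallothionein promoter; nearly all actives have a fitted effect of over 50% in size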
DT40 TDP1 CPT: DT40-hTDP1 cell growth loss with CPT; AID 686979; hit rate 12% among 420,000; Potency, µM (doses to about 46.2 µM), inactives show at the highest dose activity change, negative = growth inhibition, usual class: inhibitors; chicken DT40 Tdp1-/-;hTDP1 cells + 20 nM CPT, ATP luminescence, 48 h; note: nearly all actives have a fitted effect of over 55% in size
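Chicken DT40 Tdp1-/- cells stably complemented with human TDP1 were seeded at 400 cells/well in medium containing 20 nM camptothecin, exposed to pin-transferred compounds, and grown at 37 °C for at least 48 hr. Viability was read as ATP luminescence.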
Numbers without * were called inactive; u = inconclusive; x = no result shown; [ ] = another dose, or the depositor's remark. Calls come from the whole dose curve; as a rule, active = well fitted curve in the direction sought with a large enough effect; inconclusive = small, poorly fitted or top-dose-only effect, or another doubt; inactive = no such curve, though single readings can be large; an effect the other way counts as inactive or inconclusive. % is set by controls: 0 for no effect and ±100 for the full control effect; potency is the fitted concentration of half-maximal effect.

SMILES | ALOX12 inh | ELG1 DNA repair | DT40 TDP1 no CPT | RORg inh | Gal4-VP16 FLuc | DT40 TDP1 CPT
CC1(C)C(c2ccc(Cl)cc2)=[N+]([O-])C(C)(C)N1O | -5% | x | x | x | x | x
O=C(c1ccccc1)N1CCN(Cc2nnnn2C2CC2)CC1 | 8% | x | x | x | x | x
Cc1ccc(C)c(N2CCN(CCCNC(=O)c3cnn(-c4ccccc4Cl)c3C3CCN(C(=O)OC(C)(C)C)CC3)CC2)c1 | u | x | 4.6µM* | x | x | 4.6µM*
CC(C)c1ccccc1NC(=O)c1cnc2ccccc2n1 | -17% | x | x | x | x | x
COc1ccc(-c2nnc(SCc3ccccc3F)o2)cc1 | -23% | u | -25% | -34% | -17% | -1%
Cc1ccc(NC(=O)C2(C)CCN2C(=O)Cc2ccc(-c3ccccc3)cc2)cc1 (centres undefined) | -25% | x | 16µM* | x | x | 16µM*
CCOc1ccccc1NC(=S)NNS(=O)(=O)c1c(C)cc(C)cc1C | u | 2% | -13% | 10µM* | 14µM* | -10%
CCOc1ccc(N2C(=O)CC(N3CCN(c4ccc([N+](=O)[O-])cc4)CC3)C2=O)cc1 (centres undefined) | 0% | 5% | u | 28% | u | u
CC(=O)Nc1cccc(Oc2nc(NC(C)C)nc3cc(-c4ccccc4)sc23)c1 | -18% | x | u | x | x | u
COc1ccc(S(=O)(=O)N2CCN(C(=O)c3cccs3)CC2)cc1 | 0% | u | -17% | 28% | 0% | -13%
COc1cc(NC(=O)c2csc(-c3ccncc3)n2)cc(C(=O)Nc2cccc(C(F)(F)F)c2)c1 | -18% | 5.2µM* | 4.6µM* | 27% | 4% | 8.2µM*
COc1ncccc1-c1cc2c(ccn2CC2CCN(C)CC2)c(N2CCOCC2)n1 | 62%[176 µM] | x | x | x | x | x
O=C(Nc1ccc(N2CCCC2)cc1)c1cccc(Cl)c1 | u | u | 13µM* | u | -18% | -24%
O=C(Cc1ccccc1)N1CC2CC(C1)[C@H]1CCCC(=O)N1C2 (some centres undefined) | 6% | x | x | x | x | x
c1ccc2c(c1)ncn2CCCOc1ccc2c(c1)CCC2 | 2% | -2% | 21µM* | u | u | u
C/C(C/C(C)=C1/SC(=S)NC1=O)=C1\SC(=S)NC1=O | u | 14% | -1% | -14% | 6% | 4%
Cc1cccc(C)c1Nc1sc(C(=O)c2ccccc2)c(N)c1S(=O)(=O)c1ccccc1 | -17% | x | 3.7µM* | x | x | 4.6µM*
CC(=O)Oc1ccc2c(C)c(CC(=O)Nc3ncc(C)s3)c(=O)oc2c1 | 1% | x | x | x | x | x
O=C(C1CCC(Cn2c(=O)c3sccc3n(Cc3ccccc3F)c2=O)CC1)N1CCOCC1 (centres undefined) | -4% | x | u | x | x | 16µM*
CCc1ccccc1S(=O)(=O)Cc1ccc(C(=O)NCCc2ccc(Cl)cc2)o1 | -12% | x | 18µM* | x | x | u
CCOc1ccc(-n2cc(-c3ccccc3)c3c(=S)nc[nH]c32)cc1 | u | 17% | u | 1µM* | 1.1µM* | 15µM*
CCOc1ccccc1Nc1ccnc2cc(Cl)ccc12 | -1% | -10% | 23µM* | -16% | -2% | u
CCc1ccc(CN2CCc3nc(Nc4ccccc4)ncc3C2)cc1 | 1% | x | u | x | x | u
COc1ccc(C2=NN(c3ccc(C=O)cc3)C(c3ccccc3)C2)cc1 (centres undefined) | x | u | u | 12% | 0% | u
CN(CC(=O)Nc1ccc(Cl)c(C(F)(F)F)c1)C(=O)C1CC(=O)N(Cc2ccco2)C1 (centres undefined) | -24% | u | 23µM* | x | x | 13µM*
Cc1nc2c(-c3ccccc3)c(C)nn2c(C)c1CCC(=O)N1CCOCC1 | -12% | -5% | -19% | 33% | -6% | -6%
